In the library only some 1.5% were active in any assay of this set; here they are far more common.
CFTR F508del cor: CFTR F508del correction in bronchial cells; CFBE cells, YFP halide quenching; stimulated with forskolin plus potentiator P3; % fluorescence drop versus neutral controls; activity (quench increase), % at 7.58 µM; 350,000 tested, 0.36% active;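 active = mean added fluorescence quench of at least 8% versus neutral control, with both replicates also reaching 8%; inconclusive = only one of the mean or replicate conditions met; inactive = mean below 8% and not both replicates reaching 8%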;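 note: cells transiently co-express mutant CFTR-F508del with the halide-sensitive YFP; corrector assay measuring rescue of mutant channel to the surface after 24 h compound exposure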
dFosB act: enhances mouse delta FosB homodimer DNA binding | P13346 | purified delta FosB, TAMRA-CDK5 oligo fluorescence polarization; percent of positive-control signal above neutral wells | activation, % at 25 µM | 340,000 tested, 0.99% active;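 active = mean activation above about 17%, with every replicate also reaching it, limit read from the data, passing the limit was not always enough; inconclusive = only one of the two conditions met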
RAD54 inh: RAD54 (human) branch migration inhibition; Q92698; RAD54 Holliday junction branch migration, FAM/BHQ fluorescence; inhibition, % at 10.4 µM; 360,000 tested, 0.14% active; AID 602329;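 active = mean normalized replicate activity at least 40 and at least half of replicates scoring 40 or more; inconclusive = only one of the two criteria met; inactive = mean below 40 and under half of replicates reaching 40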;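 note: 0% = median of neutral control wells and 100% = median of positive control wells; inhibitors cause a drop in the FAM fluorescence signal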
RAD52 inh: inhibitors of human RAD52 DNA annealing. P43351. recombinant RAD52 DNA annealing, FRET fluorescence. inhibition, % at 18.7 µM. 360,000 tested, 0.46% active;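 active = every replicate showing at least 50% inhibition; inconclusive = mean inhibition at least 50% but not in every replicate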
Target sequence (P43351 whole entry, looked up): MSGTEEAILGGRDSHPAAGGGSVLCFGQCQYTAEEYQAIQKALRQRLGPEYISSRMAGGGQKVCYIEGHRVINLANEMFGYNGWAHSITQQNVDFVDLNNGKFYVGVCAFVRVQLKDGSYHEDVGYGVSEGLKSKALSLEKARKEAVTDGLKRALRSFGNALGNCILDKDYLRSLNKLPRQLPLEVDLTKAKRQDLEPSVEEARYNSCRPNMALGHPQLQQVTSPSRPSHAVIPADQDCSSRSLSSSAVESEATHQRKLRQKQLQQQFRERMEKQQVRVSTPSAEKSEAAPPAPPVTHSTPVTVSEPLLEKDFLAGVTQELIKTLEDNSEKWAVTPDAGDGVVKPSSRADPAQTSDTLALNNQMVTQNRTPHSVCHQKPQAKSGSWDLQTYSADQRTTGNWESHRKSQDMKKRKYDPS
Glyco luc inh: N-linked glycosylation inhibition; D54 ERlucT glycosylation luciferase reporter, 24 h; percent of 100 nM tunicamycin response; reporter increase, % at 12.5 µM; 360,000 tested, 0.23% active; AID 588692;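 active = mean luciferase reporter signal, scaled so untreated is 0 and the glycosylation-blocking control 100, at or above a set limit in every replicate; inconclusive = mean reaches the limit but not every replicate does; inactive = mean below the limit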;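 note: luciferase carries N-glycosylation sites so blocking glycosylation raises the light; 0% = median of neutral control wells and 100% = median of 100 nM tunicamycin wells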
PvdQ acylase: P. aeruginosa PvdQ acylase inhibition | purified PvdQ acylase, fluorescence plate reader | 340,000 tested, 0.063% active | inhibition, % at 10 µM; in the data active = inhibition above about 30%, passing the limit was not always enough; inconclusive = no clear call, values can overlap the other calls;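 note: 0% = vehicle neutral wells and 100% = reference inhibitor wells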
RAD52 DNA ctr: binds DNA, flagging false RAD52 inhibitor hits; shares compounds with RAD52 inh; Salmon sperm DNA/acridine orange FP displacement, DNA binding; AC50, µM; 1,000 tested, 8% active;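 active = fitted half-maximal concentration for signal loss at or below twice the highest dose tested, in every separate run, actives reach about 64 µM in these data; inconclusive = runs disagree, or flat partial signal loss, or poor fit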
* marks the source's active call; other numbers are inactive results; i = inactive; ? = inconclusive; nt = no result shown; ! = repeats disagree.

SMILES | CFTR F508del cor | dFosB act | RAD54 inh | RAD52 inh | Glyco luc inh | PvdQ acylase | RAD52 DNA ctr
COc1ccc2nc(NC3=NC(c4ccccc4)CC(=O)N3)nc(C)c2c1 (stereo unspecified) | 0 | -9 | nt | 72* | 2 | -13 | i
Cc1ccc(NC(=O)/C=C/c2ccc(Cl)cc2)nc1 | 2 | -4 | 1 | -16 | 3 | -27 | nt
O=C(C1CC1)N1CCCCN2[C@H](CO)[C@H](c3ccc(C#CC4(O)CCCC4)cc3)[C@H]2C1 | 0 | nt | -1 | 11 | nt | nt | nt
COc1cc2nc(Cl)nc(N3CCCCC3)c2cc1OC | -3 | -6 | nt | -13 | -2 | 3 | nt
O=C(Nc1cccc(C(=O)Nc2cccc(Br)c2)c1)c1ccccc1 | -2 | -7 | -3 | 94* | 0 | -13 | i
CN(C)CCCn1c(=S)[nH]c2sc3c(c2c1=O)CCCC3 | 0 | 1 | 11 | 97* | -1 | -4 | i
COc1ccc(OC)c(N/C(N)=N/c2nc(C)cc(C)n2)c1 | 8.9* | -4 | -4 | 50* | 6 | -15 | i
C[C@@H]1CCCCO[C@@H](CN(C)C(=O)Nc2cccc3ccccc23)[C@@H](C)CN([C@H](C)CO)C(=O)c2cc(NS(=O)(=O)c3cn(C)cn3)ccc2O1 | 0 | nt | -11 | nt | nt | nt | nt
CCN(CC)CCCNC(=O)c1csc(Nc2cccc3ccccc23)n1 | 1 | -1 | 23 | 92* | -5 | -14 | i
CCN1CCN(CCCNC(=O)C2CCN(c3nnc(-n4c(C)ccc4C)s3)CC2)CC1 | 2 | 4 | -2 | 73* | 3 | -8 | i
CN1CCN(c2ccc(CNC[C@H]3O[C@@H](n4cnc5c(=O)[nH]c(N)nc54)[C@H](O)[C@@H]3O)c(F)c2)CC1 | 5 | nt | -5 | 82* | 0 | nt | i
CO[C@@H]1CN(C)C(=O)c2cc(NC(=O)C3CC3)ccc2OC[C@@H](C)N(Cc2cccc(F)c2)C[C@H]1C | -2 | nt | 3 | 2 | nt | nt | nt
CN1/C(=C/C=C/c2n(C)c3cc([N+](=O)[O-])c([N+](=O)[O-])cc3[n+]2C)C(C)(C)c2ccccc21 | 1 | nt | 32 | 61* | -6 | nt | 38µM*
COc1cccc(C(=O)NC(=S)Nc2ccc3[nH]c(=O)[nH]c3c2)c1 | 0 | 3 | 4 | 10 | 0 | -16 | nt
COc1ccc(-c2nc3c(C(=O)NCCN(C)C)cccc3c3ccccc23)cc1 | 11* | -77 | nt | 101* | 37* | -5 | ?
Cc1cccc(C(=O)Oc2ccc(/C=N/NC(=O)c3ccccc3O)cc2)c1 | -1 | 0 | 6 | -8 | 0 | -11 | nt
COc1cccc(C2=CC(=O)C(C(C)(C)C)N2C(C)(C)C)c1 (stereo unspecified) | -3 | -21 | -15 | 79* | 4 | -27 | i
CCCNC(=O)C[C@@H]1CC[C@@H]2[C@@H](COc3ccc(NC(=O)NCC)cc3C(=O)N2C)O1 | -2 | nt | 3 | -7 | nt | nt | nt
Cc1cccc2nc(-c3ccccc3)c(-c3ccc(CN4CCC(n5cc(-c6ccccc6)[nH]c5=O)CC4)cc3)nc12 | 2 | nt | nt | 62* | nt | nt | i
Cc1cc(C)c2c(=N)c3ccccc3n(CCCCCCCCn3c4ccccc4c(=N)c4c(C)cc(C)nc43)c2n1 | 0 | -231 | nt | 67* | 0 | 14 | 16µM*
C=CCn1c(C)nnc1SCC(=O)N1c2ccccc2NC(=O)C1(C)C | -1 | nt | -5 | 1 | 2 | nt | nt
CCCCOc1cc(C(=O)OCCN(CC)CC)ccc1N | -3 | 3 | 9 | 85*! | -4 | -5 | i
COc1ccc(NC(=O)N(C)C[C@@H]2Oc3c(NS(=O)(=O)c4ccc(OC)cc4)cccc3C(=O)N([C@@H](C)CO)C[C@@H]2C)cc1 | 1 | nt | 4 | -5 | nt | nt | nt
COc1cccc(S(=O)(=O)Nc2ccc3c(c2)[C@H]2C[C@@H](CC(=O)NCc4ccccc4F)O[C@@H](CO)[C@H]2O3)c1 | 0 | nt | 6 | -5 | nt | nt | nt
COc1ccc(NC(=O)N[C@@H]2CC[C@@H](CCNC(=O)CCN3CCCCC3)O[C@H]2CO)cc1 | 0 | nt | 4 | -7 | nt | nt | nt
SMILES | CFTR F508del cor | dFosB act | RAD54 inh | RAD52 inh | Glyco luc inh | PvdQ acylase | RAD52 DNA ctr
Cc1cc(C)c2cccc(N)c2n1 | 1 | -8 | -1 | 0 | 9 | -4 | nt
CC(C)(C)OC(=O)NCCCC[C@H](NC(=O)c1nc[nH]c1C(=O)N1CCc2ccccc2C1)C(=O)OC(C)(C)C | 1 | -10 | -6 | -6 | 2 | -8 | nt
COc1cc(-c2cnc3c(NC=O)cc(-c4ccc(N5CCN(C)CC5)cc4)cn23)cc(OC)c1OC | 0 | nt | 22 | 70* | -6 | nt | i
COc1cc(/C=N/NC(=O)c2cc(-c3ccccc3)nc3ccccc23)ccc1O | 0 | -9 | -3 | -14 | 0 | -3 | nt
CN(C)c1ccc(NC(=O)CN2CCC(NC(=O)C3CCCCC3)CC2)cc1 | -1 | 3 | nt | 72* | -1 | 3 | i
C[C@@H]1CN([C@H](C)CO)C(=O)c2cc(-c3ccccc3)cnc2O[C@@H]1CN(C)C(=O)c1cccnc1 | -4 | nt | nt | 18 | nt | nt | nt
CCC(=O)N1[C@@H]2c3ccc(-c4ccccc4F)c(=O)n3C[C@H]1[C@H](CO)[C@H]2C(=O)NC1CCC1 | 2 | nt | -7 | 5 | nt | nt | nt
Cc1cccc(CN(C)C[C@@H]2OCc3cn(nn3)CCCC(=O)N([C@H](C)CO)C[C@H]2C)c1 | -1 | nt | 2 | -9 | nt | nt | nt
O=C(C1CCCC1)N1CC(=O)N2[C@H](CO)[C@H](c3ccc(-c4cccnc4)cc3)[C@H]2C1 | -2 | nt | nt | -11 | nt | nt | nt
CCCS(=O)(=O)Nc1ccc(Nc2c3ccccc3nc3ccccc23)c(OC)c1 | 7 | 54* | nt | 64* | -7 | -13 | ?
CC(C)OCCCNc1nc(-c2ccccc2)nc2ccccc12 | 1 | -24 | 11 | 0 | -2 | 7 | nt
CC(=O)c1ccc(Nc2nc(C(N)Cc3ccc(N)cc3)cs2)cc1 (stereo unspecified) | 0 | nt | 8 | 87* | 5 | nt | i
CCOc1ccc2nc(N(CCCN(C)C)C(=O)c3ccc(S(=O)(=O)N4CCc5ccccc5C4)cc3)sc2c1 | -1 | 3 | -2 | 59* | -5 | -5 | i
COc1ccc(S(=O)(=O)N(C)C[C@@H]2Oc3ccc(NC(=O)Nc4cccc5ccccc45)cc3C(=O)N([C@@H](C)CO)C[C@@H]2C)cc1 | -6 | nt | nt | 15 | nt | nt | nt
CCN(CC)CCNC(=O)C(=O)Nc1cc2c3c(c1)CC(=O)N3CCC2 | -4 | -6 | -5 | 55* | -1 | -8 | i
O=c1c(Cl)c(Nc2cccc(Cl)c2)cnn1-c1nc2ccccc2s1 | nt | -23 | nt | nt | -15 | -18 | nt
